VLA-4 inh – inhibition in human VLA-4 binding assay, primary screen, VLA-4 allosteric modulator project, MLPCN library, flow cytometry, VLA-4 expressing cells; Integrin alpha-4 (Homo sapiens), P13612; ligand binding flow cytometry; inhibition, % (about 7 µM as worked out from the volumes in the protocol); 0.2% of 330,000 active; AID 2557, 2010; in the data active means inhibition above about 50%
PG9 Ab binder – binders of HIV-1 gp120 antibody PG9, primary screen, biochemical, TR-FRET; inhibition, % at 6.7 µM; 0.43% of 360,000 active; TR-FRET gp120-PG9 antibody binding; in the data active means inhibition above about 8.5%
NR1D1 modulator – modulators of Rev-erb alpha DNA binding, primary screen, biochemical, FITC-DNA, fluorescence polarization, uHTS; Nuclear receptor subfamily 1 group D member 1 (Homo sapiens), P20393; Rev-erbα–FITC-DNA binding, 90 min; activity, % at 10 µM; 0.79% of 370,000 active; AID 1259318, 2017;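 active means activity above about 14%, limit read from the data; passing the limit was not always enough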;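 further: 0% = DMSO wells with 35 nM protein and 100% = DMSO wells with 750 nM protein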
Target sequence (P20393 whole entry, looked up): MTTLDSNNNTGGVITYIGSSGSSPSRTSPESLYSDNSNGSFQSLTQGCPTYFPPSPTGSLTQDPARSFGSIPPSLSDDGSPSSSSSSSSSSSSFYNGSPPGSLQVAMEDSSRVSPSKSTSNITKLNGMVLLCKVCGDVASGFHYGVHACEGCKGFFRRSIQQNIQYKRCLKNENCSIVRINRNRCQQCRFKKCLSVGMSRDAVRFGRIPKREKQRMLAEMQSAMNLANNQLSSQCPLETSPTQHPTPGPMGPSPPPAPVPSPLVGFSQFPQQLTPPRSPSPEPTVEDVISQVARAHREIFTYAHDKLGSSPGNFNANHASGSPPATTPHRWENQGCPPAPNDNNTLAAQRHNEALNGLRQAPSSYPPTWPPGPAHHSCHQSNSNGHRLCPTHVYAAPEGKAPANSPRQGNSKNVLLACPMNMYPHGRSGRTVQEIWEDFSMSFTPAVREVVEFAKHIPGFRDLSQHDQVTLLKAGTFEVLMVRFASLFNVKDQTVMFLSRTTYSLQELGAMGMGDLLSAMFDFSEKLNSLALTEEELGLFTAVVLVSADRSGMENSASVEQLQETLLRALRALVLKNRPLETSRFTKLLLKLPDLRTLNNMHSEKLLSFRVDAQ
Exocytosis inh – LAMP-1 surface exposure blockers, TALL-104 cells – cell-based, flow cytometry, MLPCN library, primary screen; TALL-104 LAMP-1 surface exposure; cells stimulated with thapsigargin and PMA; AID 651702, 2012; inhibition, % at 10 µM; 0.66% of 360,000 active;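 active means inhibition above about 55%, limit read from the data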
ABCB6 inh MLPCN – ABCB6 transporter inhibitors, primary screen, K562-ABCB6 cells, flow cytometry, MLPCN library; AID 602162, 2011; 0.19% of 360,000 active; K562-ABCB6 porphyrin accumulation, 1 h; active compounds read low; ATP-binding cassette sub-family B member 6 (Homo sapiens), Q9NP58; fluorescence ratio to DMSO, % at 10 µM;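 active means fluorescence ratio to DMSO below 75%, the collection mean minus 3 SD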;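 further: signal is porphyrin accumulated inside mitochondria; 100% equals median channel fluorescence of DMSO control wells; lower ratio means ABCB6 inhibition with less porphyrin fluorescence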
ABCB6 blocker 1 – ABCB6 transporter inhibitors, confirmation, K562-ABCB6 cells, flow cytometry, cherry pick 1 | shares compounds with ABCB6 inh MLPCN | ratio response (% of DMSO), % at 10 µM | AID 602430, 2012 | 700 tested, under 10 active | K562-ABCB6 porphyrin accumulation, 1 h; active compounds read low;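 active means repeat-averaged ratio response below 75% of DMSO, the collection mean minus 3 SD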;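 further: median porphyrin fluorescence at 575 nm with 488 nm excitation from mitochondria; lower ratio means less porphyrin signal so ABCB6 inhibition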
* hit, by the source's call. Sampled rows, rich in hits. Any-hit rate of the full collection: about 2%.

`O=C(NC1CCCC1)c1ccc(COCC(F)(F)C(F)F)o1` gave VLA-4 inh 1.7, NR1D1 modulator -6.2, Exocytosis inh -1.0, ABCB6 inh MLPCN 73.0* and ABCB6 blocker 1 99.0.
For O=C(OCc1ccccc1)[C@H](Cc1ccccc1)NC(=O)[C@@H]1CC=C[C@@H]2CCN(C3CCCCC3)C(=O)[C@@H]21 the results were NR1D1 modulator -0.4.
COC(=O)[C@]12C[C@H](CC(=O)N3CCSCC3)C(=O)N(CCc3ccc(OC)c(OC)c3)C1=C[C@H](C(C)(C)C)O[C@@H]2C was read as NR1D1 modulator 2.5.
`COc1ccc2c(C)cc(SCC(=O)N3CCOCC3)nc2c1` gave VLA-4 inh -25.4, PG9 Ab binder 1.2, NR1D1 modulator 5.2, Exocytosis inh -0.1 and ABCB6 inh MLPCN 136.0.
Screening C[C@H]1[C@H](c2ccccc2)Oc2cccc(NCCc3ccccc3)c2S(=O)(=O)N1Cc1cccc(Cl)c1 returned PG9 Ab binder 1.1 and NR1D1 modulator 4.8.
Screening COC(=O)C1CN(CC(C)C)CCS(=O)(=O)N1Cc1ccc(C(F)(F)F)cc1 (stereo not drawn) returned NR1D1 modulator 1.5.
O=C(NC1CCCCC1)N1CCC(c2nc(-c3ccc(S(=O)(=O)N4CCCC4)cc3)no2)CC1 was read as VLA-4 inh 4.7, NR1D1 modulator -2.4, Exocytosis inh -1.6, ABCB6 inh MLPCN 70.0* and ABCB6 blocker 1 103.0.
`COC(=O)[C@]12C[C@H](CC(=O)N3CCN(C(=O)C4CC4)CC3)C(=O)N(Cc3ccc(Cl)cc3Cl)C1=C[C@H](COCc1ccccc1)O[C@@H]2C` gave NR1D1 modulator 3.1.
Screening COc1ccc(N(CC(=O)Nc2ccc(C)cc2)S(=O)(=O)c2c(C)noc2C)cc1 returned VLA-4 inh 0.4, PG9 Ab binder -1.4, NR1D1 modulator 1.6, Exocytosis inh 9.9 and ABCB6 inh MLPCN 93.0.
`CC(C)(C)c1ccc(C#C[C@@H]2C=C[C@@H](O)[C@@H](COC(=O)NCc3ccccc3)O2)cc1` gave PG9 Ab binder 0.3 and NR1D1 modulator 0.9.
For CCCCCCC(=O)N1CCC(c2nc3c(nnn3Cc3ccccc3Cl)c(=O)[nH]2)CC1 the results were VLA-4 inh 0.3, PG9 Ab binder 0.8, NR1D1 modulator 0.7, Exocytosis inh -1.4, ABCB6 inh MLPCN 93.0 and ABCB6 blocker 1 101.0.
Cc1ccc(S(=O)(=O)C2(C(=O)N3CCN(c4ccccc4F)CC3)CC2)cc1 was read as VLA-4 inh 5.2, PG9 Ab binder 0.0, NR1D1 modulator -0.2, Exocytosis inh -7.6, ABCB6 inh MLPCN 72.0* and ABCB6 blocker 1 101.0.
Cc1nn(Cc2c(F)c(F)c(F)c(F)c2F)c(C)c1NC(=O)c1c(-c2ccccc2)nn(-c2ccccc2)c1C was read as VLA-4 inh 17.6, PG9 Ab binder 2.7, NR1D1 modulator -4.2, Exocytosis inh -0.5, ABCB6 inh MLPCN 38.0* and ABCB6 blocker 1 98.0.
`O=C(O)C1C2C=CC(C2)C1C(=O)Nc1cccc(F)c1` (stereo not drawn) gave VLA-4 inh 16.6, PG9 Ab binder -1.6, NR1D1 modulator -2.5, Exocytosis inh 0.4, ABCB6 inh MLPCN 58.0* and ABCB6 blocker 1 101.0.
Screening CCN(CC)C1=CC(=[N+]2CCCC2)CC(C)(C)C1 returned VLA-4 inh -2.7, PG9 Ab binder 0.2, NR1D1 modulator 2.4, Exocytosis inh -0.8, ABCB6 inh MLPCN 67.0* and ABCB6 blocker 1 103.0.
`COCCCNC(=O)CCc1nnc2ccc(N3CCC(C)CC3)nn12` gave VLA-4 inh 9.8, PG9 Ab binder 0.4, NR1D1 modulator -4.4, Exocytosis inh -14.0, ABCB6 inh MLPCN 94.0 and ABCB6 blocker 1 102.0.
`Cc1noc(C)c1CSc1ccc(Br)cc1` gave VLA-4 inh -8.1, PG9 Ab binder -1.9, NR1D1 modulator -1.7, Exocytosis inh 0.9, ABCB6 inh MLPCN 71.0* and ABCB6 blocker 1 100.0.
CCCCNC(=O)C1CCCN1C(=O)NCc1ccccc1OC (stereo not drawn) was read as NR1D1 modulator -0.2.
For Cc1ccccc1CN1CCCCC(NC(=O)c2ccc(F)cc2F)C1=O (stereo not drawn) the results were NR1D1 modulator -7.3.
`Cc1cccc(NC(=O)CN2CCN(C(=O)c3c(C)nn(Cc4ccccc4)c3C)CC2)c1C` gave VLA-4 inh 3.9, PG9 Ab binder -0.2, NR1D1 modulator 2.0, Exocytosis inh -1.2, ABCB6 inh MLPCN 56.0* and ABCB6 blocker 1 100.0.
Screening Cn1nc(C(F)(F)F)c(-c2cccc(C(F)(F)F)c2)c1NC(=O)Nc1ccc(F)cc1 returned VLA-4 inh 16.3, PG9 Ab binder -0.7, NR1D1 modulator 6.2, Exocytosis inh 3.3, ABCB6 inh MLPCN 11.0* and ABCB6 blocker 1 96.0.
Cc1cccc(N2CCN(C(=O)CCN3C(=O)C4C5C=CC(C5)C4C3=O)CC2C)c1 (stereo not drawn) was read as VLA-4 inh 9.7, PG9 Ab binder -1.8, NR1D1 modulator 0.0, Exocytosis inh -6.0, ABCB6 inh MLPCN 67.0* and ABCB6 blocker 1 96.0.
`CC1(C)Cn2c(nnc2-c2ccccc2)S1` gave VLA-4 inh -7.7, PG9 Ab binder -1.6, NR1D1 modulator -0.7, Exocytosis inh -4.4, ABCB6 inh MLPCN 74.0* and ABCB6 blocker 1 102.0.
Screening CSc1ccccc1NC(=O)c1cc2c(=O)n3ccccc3nc2s1 returned VLA-4 inh 17.1, PG9 Ab binder -19.4, NR1D1 modulator 1.9, Exocytosis inh 2.1, ABCB6 inh MLPCN 102.0 and ABCB6 blocker 1 101.0.
Screening C[C@@H]1CCN(C2CC2)S(=O)(=O)c2c(cccc2N2CCC[C@@H]2C)O1 returned NR1D1 modulator 6.0.
Screening CN1C2CCC1/C(=C\c1ccc(F)cc1)C(=O)/C2=C/c1ccc(F)cc1 returned VLA-4 inh 12.6, PG9 Ab binder 0.0, NR1D1 modulator -1.0, Exocytosis inh -1.0 and ABCB6 inh MLPCN 90.0.
For CC(C)C[C@@H]1COc2cc(Br)ccc2S(=O)(=O)N1Cc1cn(Cc2ccc(F)cc2)nn1 the results were NR1D1 modulator -3.4.
